Test results: PubChem BioAssay (EPA / NIEHS)
Inconclusive results are not listed. Active and inactive are the calls of the source. How the source made its calls, unless noted: active means hit-call score of the fitted dose curve at least 0.9, where 1 is the maximum; inactive means score below 0.9.

Key:
[1] = target: Paired box protein Pax-6 (Homo sapiens) (UniProt P26367); assay: ATG_Pax6_CIS: Attagene CIS-FACTORIAL HepG2 Assay for human Paired Box 6 (PAX6) (AID 2282956); conditions: HepG2 CIS-FACTORIAL PAX6 reporter transcription, RNA readout; actives raise or lower the signal
Sequence of Paired box protein Pax-6 (Homo sapiens) (P26367 whole entry, looked up): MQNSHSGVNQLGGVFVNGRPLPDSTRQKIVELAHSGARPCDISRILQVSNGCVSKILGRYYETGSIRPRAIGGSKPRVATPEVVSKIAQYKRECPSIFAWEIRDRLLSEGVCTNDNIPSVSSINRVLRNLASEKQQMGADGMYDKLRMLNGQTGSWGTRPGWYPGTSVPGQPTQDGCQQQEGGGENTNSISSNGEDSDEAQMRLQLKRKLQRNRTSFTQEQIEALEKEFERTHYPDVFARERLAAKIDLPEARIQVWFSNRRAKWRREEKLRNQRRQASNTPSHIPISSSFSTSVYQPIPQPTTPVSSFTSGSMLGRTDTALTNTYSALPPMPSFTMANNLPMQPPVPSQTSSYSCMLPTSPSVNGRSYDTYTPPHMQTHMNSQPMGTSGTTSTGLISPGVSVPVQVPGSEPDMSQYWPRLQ
In short: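 Read-out is reporter transcript level, measured by RT-PCR with fluorescent primer extension and capillary electrophoresis after 24 h dosing of transfected HepG2 cells. Activity in either direction fitted relative to DMSO control.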

[2] = ATG_PXRE_CIS: Attagene CIS-FACTORIAL HepG2 Assay for human Pregnane X Receptor Element (PXRE) (AID 2282957); conditions: HepG2 Attagene CIS-FACTORIAL PXRE reporter, mRNA; actives raise or lower the signal
In short: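 Using HepG2 transfected with multiple reporter transcription units, endogenous factor-driven transcription was scored as reporter mRNA after 24 h exposure.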

[3] = ATG_RORE_CIS: Attagene CIS-FACTORIAL HepG2 Assay for human RAR-related Orphan Receptor Element (RORE) (AID 2282959); conditions: HepG2 Attagene cis-factorial RORE reporter, mRNA; actives raise or lower the signal
In short: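 Transiently transfected HepG2 reporter cells were treated 24 h. Reporter transcripts were detected by RT-PCR and capillary electrophoresis, with bidirectional fitting against DMSO.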

[4] = ATG_Sox_CIS: Attagene CIS-FACTORIAL HepG2 Assay for human SRY-box transcription factor (SOX) (AID 2282960); conditions: HepG2 Attagene cis-factorial SOX reporter, mRNA; actives raise or lower the signal
In short: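 Gain- or loss-of-signal endpoint, fitted bidirectionally with DMSO as negative control. Based on reporter mRNA from transfected HepG2 cells harvested 24 h post-treatment and quantified via RT-PCR and capillary electrophoresis.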

[5] = target: Transcription factor Sp1 (Homo sapiens) (UniProt P08047); assay: ATG_Sp1_CIS: Attagene CIS-FACTORIAL HepG2 Assay for human Specificity Protein 1 (Sp1) (AID 2282961); conditions: HepG2 Sp1 cis-reporter transcription, actives raise or lower the signal
Sequence of Transcription factor Sp1 (Homo sapiens) (P08047 whole entry, looked up, the tested form may be a part): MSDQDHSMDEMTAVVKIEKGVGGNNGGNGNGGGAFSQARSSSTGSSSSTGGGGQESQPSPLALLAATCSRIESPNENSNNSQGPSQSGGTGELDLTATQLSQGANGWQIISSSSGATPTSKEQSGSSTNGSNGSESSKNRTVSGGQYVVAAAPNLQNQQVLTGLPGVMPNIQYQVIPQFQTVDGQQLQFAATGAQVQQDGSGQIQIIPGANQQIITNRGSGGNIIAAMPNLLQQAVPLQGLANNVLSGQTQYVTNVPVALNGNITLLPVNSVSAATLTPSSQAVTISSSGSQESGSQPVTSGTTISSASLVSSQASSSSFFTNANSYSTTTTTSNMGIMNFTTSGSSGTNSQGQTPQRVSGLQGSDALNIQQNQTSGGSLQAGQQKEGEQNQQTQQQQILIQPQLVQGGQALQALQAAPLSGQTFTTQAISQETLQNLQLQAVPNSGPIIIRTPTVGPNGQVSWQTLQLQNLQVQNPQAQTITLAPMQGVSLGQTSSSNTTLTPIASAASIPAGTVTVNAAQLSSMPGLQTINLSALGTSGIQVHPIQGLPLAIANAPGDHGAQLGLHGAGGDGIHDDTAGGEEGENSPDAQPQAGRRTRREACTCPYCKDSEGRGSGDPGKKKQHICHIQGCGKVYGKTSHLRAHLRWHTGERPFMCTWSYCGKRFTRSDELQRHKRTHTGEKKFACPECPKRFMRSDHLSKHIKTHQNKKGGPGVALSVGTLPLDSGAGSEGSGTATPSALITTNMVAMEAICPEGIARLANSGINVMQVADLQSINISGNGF
In short: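 Endpoint reflects endogenous Sp1 transcriptional activity, not an exogenous fusion protein: HepG2 cells with transfected cis-regulated reporters, 24 h dosing, RT-PCR/capillary electrophoresis mRNA read-out, DMSO-normalised bidirectional fit.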

[6] = ATG_SREBP_CIS: Attagene CIS-FACTORIAL HepG2 Assay for human Sterol Regulatory Element Binding (SREBP) (AID 2282962); conditions: HepG2 Attagene cis-factorial SREBP reporter, mRNA; actives raise or lower the signal
In short: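 Endogenous SREBP activity read as cis-element-driven reporter transcript in transiently transfected HepG2, 24 h post-dosing; quantified via RT-PCR plus capillary electrophoresis of fluorescent fragments. Gain or loss of signal fitted relative to DMSO baseline.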

[7] = target: Signal transducer and activator of transcription 3 (Homo sapiens) (UniProt P40763); assay: ATG_STAT3_CIS: Attagene CIS-FACTORIAL HepG2 Assay for human Signal Transducer and Activator of Transcription 3 (STAT3) (AID 2282963); conditions: HepG2, Attagene cis-factorial STAT3 reporter transcription; actives raise or lower the signal
Sequence of Signal transducer and activator of transcription 3 (Homo sapiens) (P40763 whole entry, looked up): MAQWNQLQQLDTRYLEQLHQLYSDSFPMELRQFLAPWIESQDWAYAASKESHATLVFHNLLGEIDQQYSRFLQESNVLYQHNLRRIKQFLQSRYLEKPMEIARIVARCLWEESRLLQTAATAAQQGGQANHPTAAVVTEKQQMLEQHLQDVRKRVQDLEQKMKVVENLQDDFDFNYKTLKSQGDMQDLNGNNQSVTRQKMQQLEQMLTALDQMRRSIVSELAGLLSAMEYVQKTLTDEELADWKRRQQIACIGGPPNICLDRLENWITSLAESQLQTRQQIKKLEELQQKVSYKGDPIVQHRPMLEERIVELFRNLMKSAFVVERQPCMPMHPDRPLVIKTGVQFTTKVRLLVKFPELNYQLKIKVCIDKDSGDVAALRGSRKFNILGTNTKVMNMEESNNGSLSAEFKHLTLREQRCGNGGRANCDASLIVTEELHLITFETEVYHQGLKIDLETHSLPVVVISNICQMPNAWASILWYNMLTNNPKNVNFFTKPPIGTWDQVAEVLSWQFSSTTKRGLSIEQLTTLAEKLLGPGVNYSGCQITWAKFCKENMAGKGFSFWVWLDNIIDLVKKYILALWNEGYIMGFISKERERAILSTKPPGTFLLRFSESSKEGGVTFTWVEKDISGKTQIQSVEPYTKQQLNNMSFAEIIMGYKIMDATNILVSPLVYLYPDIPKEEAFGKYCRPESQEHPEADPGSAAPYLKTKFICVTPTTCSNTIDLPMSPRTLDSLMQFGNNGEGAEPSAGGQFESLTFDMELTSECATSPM
In short: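 Readout is reporter transcript quantified by RT-PCR and capillary electrophoresis, with 6-FAM primer extension and HpaI digestion. Total RNA is taken 24 h after dosing transiently transfected HepG2 carrying cis-regulated reporter units. Bidirectional fit against DMSO.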

[8] = ATG_TA_CIS: Attagene CIS-FACTORIAL HepG2 Assay for human TA Basal Promoter (AID 2282964); conditions: HepG2 Attagene CIS-factorial TA basal promoter reporter; actives raise or lower the signal
In short: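 Cis-factorial format in HepG2: reporters report endogenous factors, not chimeric Gal4 fusions. After 24 h treatment, reporter transcripts were measured by RT-PCR-capillary electrophoresis fluorescence, analysed bidirectionally versus DMSO.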

[9] = ATG_TCF_b_cat_CIS: Attagene CIS-FACTORIAL HepG2 Assay for human T-Cell-Factor with beta-catenin (TCF/b-cat) (AID 2282965); conditions: HepG2 TCF/beta-catenin cis-reporter transcription, actives raise or lower the signal
In short: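 Endogenous transcription factor activity is captured through cis-promoter reporter constructs transiently introduced into human HepG2 liver cells. Induced reporter mRNA is measured after 24 h and fitted bidirectionally relative to DMSO.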

[10] = ATG_TAL_CIS: Attagene CIS-FACTORIAL HepG2 Assay for human TAL Basal Promoter (AID 2282966); conditions: HepG2 Attagene cis-factorial TAL promoter reporter; actives raise or lower the signal;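 further: background control endpoint measuring basal TAL promoter reporter mRNA not a specific factor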
In short: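 After 24 hours of chemical exposure, transfected HepG2 cells yielded RNA that was converted to 6-FAM-labelled, HpaI-digested reporter fragments for capillary electrophoresis. Values derive from bidirectional fitting against DMSO controls.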

[11] = ATG_TGFb_CIS: Attagene CIS-FACTORIAL HepG2 Assay for human Transforming Growth Factor (TGF) (AID 2282967); conditions: HepG2 Attagene CIS TGFb reporter, mRNA transcription; actives raise or lower the signal
In short: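 Multiplexed cis-reporter HepG2 system, 24 h treatment; mRNA induction read by fluorescence after RT-PCR and CE; DMSO negative control, bidirectional curve fitting.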

[12] = target: Nuclear receptor subfamily 1 group I member 3 (Homo sapiens) (UniProt Q14994); assay: ATG_CAR_TRANS: Attagene TRANS-FACTORIAL HepG2 Assay for human Constitutive Androstane Receptor (CAR) (AID 2282969; active means hit-call score of the fitted dose curve at least 0.9, where 1 is the maximum;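 further: activators raise reporter mRNA above DMSO so AC50 marks induction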); conditions: HepG2 Attagene TRANS-FACTORIAL CAR reporter
Sequence of Nuclear receptor subfamily 1 group I member 3 (Homo sapiens) (Q14994 whole entry, looked up, the tested form may be a part): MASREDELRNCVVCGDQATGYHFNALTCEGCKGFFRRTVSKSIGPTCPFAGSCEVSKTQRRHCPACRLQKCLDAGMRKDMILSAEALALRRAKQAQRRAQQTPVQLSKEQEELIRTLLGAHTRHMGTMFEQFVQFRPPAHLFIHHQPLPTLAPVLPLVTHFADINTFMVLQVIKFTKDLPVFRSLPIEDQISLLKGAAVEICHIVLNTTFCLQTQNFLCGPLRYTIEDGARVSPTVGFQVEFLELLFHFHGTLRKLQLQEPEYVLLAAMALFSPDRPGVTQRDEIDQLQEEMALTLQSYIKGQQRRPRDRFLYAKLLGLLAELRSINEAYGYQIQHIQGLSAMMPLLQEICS
In short: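 Signal is reporter mRNA induction relative to DMSO, measured 24 h after dosing by RT-PCR with fluorescent primer extension and capillary electrophoresis. Human HepG2 liver cells carried transiently transfected chimeric NR-Gal4/GAL4-UAS reporter constructs.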

[13] = target: X-box-binding protein 1 (Homo sapiens) (UniProt P17861); assay: ATG_Xbp1_CIS: Attagene CIS-FACTORIAL HepG2 Assay for human X-box Binding Protein 1 (XBP1) (AID 2282972); conditions: HepG2 XBP1 cis-element reporter, Attagene multiplex; actives raise or lower the signal
Sequence of X-box-binding protein 1 (Homo sapiens) (P17861 whole entry, looked up): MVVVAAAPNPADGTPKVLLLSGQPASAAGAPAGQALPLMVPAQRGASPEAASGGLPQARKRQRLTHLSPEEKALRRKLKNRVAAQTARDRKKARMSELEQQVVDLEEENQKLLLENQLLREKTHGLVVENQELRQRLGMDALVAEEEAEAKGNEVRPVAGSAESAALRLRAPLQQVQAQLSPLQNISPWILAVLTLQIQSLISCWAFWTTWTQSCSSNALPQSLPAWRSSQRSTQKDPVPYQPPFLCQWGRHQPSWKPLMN
In short: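 Reporter transcripts were quantified by RT-PCR with fluorescent primer extension and capillary electrophoresis after 24 h chemical exposure. Cells: transiently transfected HepG2 carrying cis-regulated reporter constructs; data fitted bidirectionally relative to DMSO.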

[14] = ATG_GAL4_TRANS: Attagene TRANS-FACTORIAL HepG2 Assay for GAL4 (Internal Marker) (AID 2282976; active means hit-call score of the fitted dose curve at least 0.9, where 1 is the maximum); conditions: HepG2 Attagene TRANS GAL4 internal marker reporter
In short: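 First, HepG2 cells were transfected with reporter units under GAL4-UAS control. Next, they were treated with chemical for 24 h. Finally, RNA was reverse-transcribed, PCR-amplified, FAM-labelled and resolved by capillary electrophoresis, with induction scored against DMSO.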

[15] = ATG_VDRE_CIS: Attagene CIS-FACTORIAL HepG2 Assay for human Vitamin D Receptor Element (VDRE) (AID 2282968); conditions: HepG2 VDRE cis-reporter transcription, actives raise or lower the signal
In short: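 Readout is VDRE-driven reporter mRNA reflecting endogenous factor activity in human HepG2 cells, sampled 24 h post-dose. Quantification used labelled RT-PCR products separated by capillary electrophoresis; bidirectional analysis relative to DMSO.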

[16] = target: Estrogen-related receptor gamma (Homo sapiens) (UniProt P62508); assay: ATG_ERRg_TRANS: Attagene TRANS-FACTORIAL HepG2 Assay for human Estrogen-Related Receptor gamma (ERRg) (AID 2282977; active means hit-call score of the fitted dose curve at least 0.9, where 1 is the maximum;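 further: hits increase reporter signal over DMSO so potencies reflect activators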); conditions: HepG2 Attagene TRANS reporter, ERRg transactivation
Sequence of Estrogen-related receptor gamma (Homo sapiens) (P62508 whole entry, looked up, the tested form may be a part): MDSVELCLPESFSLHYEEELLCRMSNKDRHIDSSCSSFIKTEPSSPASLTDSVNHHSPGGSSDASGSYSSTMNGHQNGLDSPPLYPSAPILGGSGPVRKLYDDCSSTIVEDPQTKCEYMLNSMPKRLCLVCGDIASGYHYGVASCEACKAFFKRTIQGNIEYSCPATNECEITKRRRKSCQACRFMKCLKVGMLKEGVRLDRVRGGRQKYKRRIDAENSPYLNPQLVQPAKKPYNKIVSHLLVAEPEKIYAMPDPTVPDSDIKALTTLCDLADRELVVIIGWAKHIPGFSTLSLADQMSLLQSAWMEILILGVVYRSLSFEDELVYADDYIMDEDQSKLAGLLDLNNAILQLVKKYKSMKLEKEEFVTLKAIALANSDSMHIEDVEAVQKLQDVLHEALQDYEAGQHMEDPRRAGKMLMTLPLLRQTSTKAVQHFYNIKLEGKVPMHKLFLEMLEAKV
In short: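 Induction of reporter transcripts through a chimeric NR-Gal4 protein is quantified in transfected human HepG2 liver cells after 24 h chemical exposure, using RT-PCR with capillary electrophoresis detection and DMSO as baseline.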

[17] = ATG_M_19_TRANS: Attagene TRANS-FACTORIAL HepG2 Assay for M19 Transcription Factor (Internal Marker) (AID 2282974; active means hit-call score of the fitted dose curve at least 0.9, where 1 is the maximum); conditions: HepG2 Attagene TRANS-FACTORIAL M19 internal marker reporter
In short: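 Using RT-PCR and capillary electrophoresis, reporter mRNA from transiently transfected human HepG2 cells was quantified following 24 h exposure; activity was fitted in the positive direction against DMSO.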

[18] = target: Steroid hormone receptor ERR1 (Homo sapiens) (UniProt P11474); assay: ATG_ERRa_TRANS: Attagene TRANS-FACTORIAL HepG2 Assay for human Estrogen-Related Receptor alpha (ERRa) (AID 2282971; active means hit-call score of the fitted dose curve at least 0.9, where 1 is the maximum); conditions: HepG2 Attagene TRANS reporter, ERRa transactivation
Sequence of Steroid hormone receptor ERR1 (Homo sapiens) (P11474 whole entry, looked up, the tested form may be a part): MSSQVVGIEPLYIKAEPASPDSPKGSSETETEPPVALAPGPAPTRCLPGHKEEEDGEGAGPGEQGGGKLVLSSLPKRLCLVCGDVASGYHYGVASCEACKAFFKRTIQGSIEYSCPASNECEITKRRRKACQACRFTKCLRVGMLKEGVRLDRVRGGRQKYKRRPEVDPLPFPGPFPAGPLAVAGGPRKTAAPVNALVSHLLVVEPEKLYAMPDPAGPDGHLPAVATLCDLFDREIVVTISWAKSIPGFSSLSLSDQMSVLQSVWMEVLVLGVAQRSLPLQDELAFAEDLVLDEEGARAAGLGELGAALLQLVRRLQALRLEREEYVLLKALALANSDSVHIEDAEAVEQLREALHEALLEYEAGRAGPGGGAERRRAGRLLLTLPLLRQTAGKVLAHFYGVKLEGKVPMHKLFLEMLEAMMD
In short: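 Reporter transcript induction was quantified by RT-PCR and capillary electrophoresis of FAM-labelled, HpaI-cut products after 24 h treatment of HepG2 cells carrying transiently transfected GAL4-UAS reporter units and an exogenous ERRa-Gal4 fusion; activity scored as increase over DMSO.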

Measured: AC50

CCCCCCC(C)(C)S
inactive: [1] | [3] | [4] | [5] | [6] | [7] | [8] | [9] | [10] | [11] | [12] | [13] | [14]
active: [2] 39 µM

CCc1cc(Cc2cc(CC)cc(C(C)(C)C)c2O)c(O)c(C(C)(C)C)c1
inactive: [4] | [6] | [7] | [9] | [10] | [11] | [16]
active: [1] 16.6 µM | [2] 0.0355 µM | [3] 18.1 µM | [5] 11.1 µM | [8] 11.1 µM | [15] 4.77 µM | [13] 16.9 µM

CC(=O)Nc1ccc(C(=O)CCl)cc1
inactive: [2] | [3] | [7] | [8] | [10] | [11]
active: [1] 9 µM | [4] 8.57 µM | [5] 8.32 µM | [6] 8.67 µM | [15] 8.84 µM | [13] 7.85 µM

COS(=O)(=O)O
inactive: [1] | [2] | [3] | [4] | [5] | [6] | [7] | [10] | [11] | [15] | [13] | [17] | [14]

CN(C)C(=O)Nc1ccc(Oc2ccc(Cl)cc2)cc1
inactive: [1] | [3] | [4] | [5] | [6] | [7] | [8] | [9] | [10] | [11] | [15] | [13]
active: [2] 26.7 µM

C#CC(C)(O)CC(C)C (stereo unspecified)
inactive: [1] | [2] | [3] | [4] | [5] | [7] | [8] | [9] | [10] | [11] | [15] | [12] | [18] | [13] | [17]

CSc1c(Cl)c(Cl)c(Cl)c(Cl)c1Cl
active: [1] 100 µM | [2] 2.94 µM | [5] 72.8 µM | [6] 135 µM | [9] 50.3 µM | [13] 136 µM
inactive: [3] | [4] | [7] | [8] | [10] | [11] | [15]

OCC(O)c1ccccc1 (stereo unspecified)
inactive: [1] | [2] | [3] | [4] | [5] | [6] | [7] | [8] | [9] | [10] | [11] | [15] | [13] | [14]

CC(C)OCCO
inactive: [1] | [2] | [3] | [4] | [5] | [6] | [7] | [9] | [10] | [11] | [15] | [12] | [13]
